From PubChem BioAssay
RGS16-Gao HTS = regulators of human RGS16-Galphao interaction. O15492+P09471. bead-based flow cytometry RGS16-Galphao binding, fluorescence; actives lie on both sides. binding response (% of control), % at 10 µM. actives 0.38% (n = 220,000);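 also: Galphao activated by GDP with aluminum fluoride before binding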
Avidin bead fluor = avidin bead compound fluorescence profile | AID 1775 | actives 0.38% (n = 220,000) | Avidin beads, compound fluorescence 488/530 nm, flow cytometry; hits give high values | fluorescence (KMESF) at 10 µM; in the data active = fluorescence above about 47
RGS4-Gao reg = modulates binding of RGS4 to human Galphao; P09471; Multiplexed bead flow cytometry; actives lie on both sides; binding response (% of control), % at 10 µM; actives 0.33% (n = 220,000); in the data active = binding response below about 49% or above about 150%; inactive = in between;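 also: fluorescent Galphao activated with aluminum fluoride binding bead-coupled RGS4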
Target sequence (P09471 whole entry, looked up): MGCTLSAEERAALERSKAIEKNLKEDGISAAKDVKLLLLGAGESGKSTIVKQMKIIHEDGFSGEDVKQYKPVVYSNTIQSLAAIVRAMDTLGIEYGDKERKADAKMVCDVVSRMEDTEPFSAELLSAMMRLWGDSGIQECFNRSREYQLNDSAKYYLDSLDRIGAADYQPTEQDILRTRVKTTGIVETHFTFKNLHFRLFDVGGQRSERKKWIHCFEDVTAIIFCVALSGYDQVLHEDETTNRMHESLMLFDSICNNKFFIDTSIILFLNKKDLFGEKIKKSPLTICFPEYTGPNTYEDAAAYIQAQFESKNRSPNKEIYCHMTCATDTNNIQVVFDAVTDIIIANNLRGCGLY
RGS8-Gao = modulates binding of RGS8 to human Galphao. P09471. multiplexed bead flow cytometry; actives lie on both sides. response (percent of control binding), % at 10 µM. actives 0.34% (n = 220,000). AID 1423; in the data active = response below about 60% or above about 140%; inactive = in between;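 also: Galphao activated as the GDP aluminium fluoride complex binding bead-coupled RGS8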
RGS7-Gao reg = human RGS7-Galphao interaction regulation; P09471; Multiplexed bead flow cytometry, RGS7-Galphao binding; actives lie on both sides; binding response (% of control), % at 10 µM; actives 0.35% (n = 220,000); AID 1439; in the data active = binding response below about 49% or above about 150%; inconclusive = no clear call, values can overlap the other calls; inactive = in between;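 also: fluorescent Galphao held in activated GDP-AlF4 state binding bead-coupled RGS7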
GSH bead fluor = compound fluoresces at 488/530 nm on GSH beads. fluorescence (KMESF) at 10 µM. actives 0.25% (n = 190,000). GSH beads flow cytometry, compound fluorescence 488/530 nm; hits give high values; in the data active = fluorescence above about 89;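 also: glutathione beads carrying GST-tagged Bcl family fusion proteins plus one bare bead set; values are compound well signal with DMSO vehicle wells as background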
RGS4-Gao HTS = RGS4-Galphao interaction regulator (human) | shares compounds with RGS16-Gao HTS | RGS4–Galpha-o binding response, % at 10 µM | actives 99% (n = 1,600) | AID 1504 | multiplexed bead flow cytometry, RGS–Galpha-o binding;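 also: fluorescently labeled Galpha-o bound to GDP with aluminium fluoride binding biotinylated RGS beads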
Biotin-avidin = biotin-avidin bead binding disruption counter-screen | shares compounds with RGS16-Gao HTS | 1,700 tested, under 10 active | streptavidin beads, fluorescein-biotin binding, flow cytometry | AID 1783 | inhibition, % at 10 µM;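 active = inhibition above 50%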;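 also: median green fluorescence of gated singlet beads compared with DMSO control wells; 0% = DMSO wells and 100% = complete loss of bead fluorescence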
RGS8-Gao confirm = confirmation of regulators of human RGS8-Galphao interaction. shares compounds with RGS16-Gao HTS. actives 3% (n = 1,700). bead-based flow cytometry RGS8-Galphao binding, fluorescence; actives lie on both sides. binding response (% of control), % at 10 µM. AID 1836; in the data active = binding response below about 72% or above about 130%; inactive = in between;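 also: Galphao activated as GDP AlF4 complex before binding bead RGS8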
RGS7-Gao confirm = RGS7-Galphao interaction regulation, single point confirmation. shares compounds with RGS16-Gao HTS. bead-based flow cytometry RGS7-Galphao binding; actives lie on both sides. response (percent of control binding), % at 10 µM. actives 7.8% (n = 1,700). AID 1837; in the data active = response below about 75% or above about 130%; inactive = in between;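 also: fluorescent Galphao activated with GDP and aluminum fluoride binding bead-coupled RGS7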
RGS16-Gao single = RGS16-Galphao interaction regulation, single point confirmation; actives 4% (n = 1,700); shares compounds with RGS16-Gao HTS; response (% of control binding), % at 10 µM; bead-based flow cytometry, RGS16-Galphao binding; actives lie on both sides; in the data active = response below about 74% or above about 130%; inactive = in between;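 also: Galphao activated as the GDP aluminium fluoride complex binding bead-coupled RGS16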
RGS4-Gao confirm = RGS4-Galphao interaction regulation, single point confirmation; shares compounds with RGS16-Gao HTS; RGS4-Galphao binding, multiplexed bead flow cytometry; actives lie on both sides; binding response (% of control), % at 10 µM; actives 4% (n = 1,700); in the data active = binding response below about 74% or above about 130%; inactive = in between
RGS19-Gao conf = confirmation of regulators of human RGS19-Galphao interaction; actives 5% (n = 1,700); bead-based flow cytometry RGS19-Galphao binding; actives lie on both sides; AID 1841; response (percent of control binding), % at 10 µM; shares compounds with RGS16-Gao HTS; in the data active = response below about 50% or above about 160%; inactive = in between;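 also: 100% = no compound control and 0% = blank background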
Numbers without * were called inactive; ? = inconclusive; . = no result given; [ ] = dose if it differs, or a comment. This is a sample that favours compounds with a hit; in the whole collection about 1.2% have one here. Unless noted, no rule for the calls is given here.

SMILES	RGS16-Gao HTS	Avidin bead fluor	RGS4-Gao reg	RGS8-Gao	RGS7-Gao reg	GSH bead fluor	RGS4-Gao HTS	Biotin-avidin	RGS8-Gao confirm	RGS7-Gao confirm	RGS16-Gao single	RGS4-Gao confirm	RGS19-Gao conf
Nc1nc2c(F)c(F)c(F)cc2s1	101.2	12	98.4	101.9	?	12	.	.	.	.	.	.	.
COc1ccc(-c2nc(-n3c(C)c(C(C)=O)c(C(C)=O)c3C)sc2C)cc1	39.9	3	47.4*	56.5*	43.7*	20	.	-1.3	102.3	103.6	101.1	105.0	97.7
CC(c1ccccc1C(O)(c1ccccc1)c1ccccc1)N(C)C (stereo not drawn)	-42.8	-3	16.8*	13.7*	7.0*	9	.	1.0	104.4	107.1	108.4	106.7	90.8
CCOc1cccc2cc(C(=O)NCCC3=CCCCC3)c(=O)oc12	100.3	10	101.7	99.8	?	15	.	.	.	.	.	.	.
O=C(Cc1ccccc1Cl)Nc1nc2ccccc2[nH]1	100.5	6	100.7	101.2	?	.	.	.	.	.	.	.	.
c1ccc2c(C3=NNC(=NC4CCCCC4)SC3)c[nH]c2c1	5.2*	8	96.0	79.5	95.1	5	96.0*	0.3	102.2	100.9	102.8	105.1	97.2
CCN(CC)S(=O)(=O)c1cccc(-c2nnc(SCC(=O)NC)n2CCc2ccccc2)c1	110.9	161*	127.8	99.6	245.9*[activator]	26	127.8*	0.6	100.6	104.7	103.1	101.8	114.3
O=C(c1ccc2c(c1)OCCCO2)N1CCCCC1	99.6	7	101.2	99.4	?	.	.	.	.	.	.	.	.
CCc1ccc(S(=O)(=O)/N=C2\C=CC(=O)c3ccccc32)cc1	78.0	11	93.3	86.9	89.0	10	.	.	.	.	.	.	.
O=C(NCc1cccnc1)C(=O)NCC1OCCN1S(=O)(=O)c1cc(F)ccc1F (stereo not drawn)	200.5*[activator]	75*	205.9*[activator]	115.4	?	.	.	-1.2	100.2	95.4	95.7	95.3	123.9
O=[N+]([O-])c1ccc(COc2ccccc2/C=N/O)cc1	22.5*	1	89.2	72.9	90.7	9	89.2*	-0.4	105.7	106.8	105.4	107.5	99.2
Clc1ccc(/C(Cc2nc3ccccc3[nH]2)=N\Nc2ccccc2)cc1	105.6	6	97.9	101.1	98.9	20	.	.	.	.	.	.	.
Cc1ccc(CN2CCN(Cc3cccn3-c3nccs3)CC2CCO)cc1 (stereo not drawn)	103.0	10	103.2	101.3	99.7	11	.	.	.	.	.	.	.
Cc1nnc(SCc2ccccn2)n(N)c1=O	97.8	4	100.9	99.6	97.6	10	.	.	.	.	.	.	.
CC1(C)CC(OC(=O)c2ccccc2)CC(C)(C)N1	101.7	18	100.2	101.3	102.1	9	.	.	.	.	.	.	.
CC(=O)Nc1ccc(Nc2ccc(N3C(=O)CCCC3=O)cc2[N+](=O)[O-])cc1	32.7	0	45.8*	52.9*	47.4*	6	.	-3.1	104.9	102.7	106.8	103.4	94.4
Cc1ccc(NC(=O)Nc2cccs2)cc1	97.4	12	99.6	100.4	98.8	31	.	.	.	.	.	.	.
